Consider 93 molecules from PubChem BioAssay AID602449 (Sanford-Burnham Center for Chemical Genomics, 2012).

About 5,000 (1.4%) of roughly 360,000 compounds were called active. The entries come from a sample that favours actives as a whole. Values without a mark were called inactive.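 How the source made its calls: active means inhibition of 50% or more, scaled per plate between neutral and stimulator controls; inactive means the rest.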

One may read the inhibition as the drop in the measured response relative to a control, in per cent.

This test is described as follows: mitochondrial permeability transition pore inhibitors, primary screen, biochemical, isolated mouse mitochondria, absorbance (AID 602449).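 Further: 0% = DMSO wells given calcium and 100% = 1 mM EGTA wells.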 Particulars: Ca2+ swelling absorbance, 30 min, at 10 µM, stronger effect = higher value.
Take `OCCc1ccc(NCCc2ccco2)cc1`: the inhibition is -0.1%.
On to `O=C(O)c1ccc([N+](=O)[O-])cc1Sc1ccsc1`, for which the inhibition was 0.7%.
Regarding `Cc1ccc(S(=O)(=O)N(CC(=O)Nc2cccc([N+](=O)[O-])c2)Cc2ccc(Cl)cc2)cc1`, the inhibition is 80.3% (active).
For `O=C(CSc1nc(=O)n2ccccc2n1)Nc1ccc2c(c1)OCCO2`, the inhibition was -1.6%.
The same measure for `CC1(C)C2CC=C(/C=N/NC(=O)C3CC3)C1C2` (stereo not drawn): -1.7%.
As for `COc1ccccc1OCCNc1cc(N2CCOCC2)ccc1[N+](=O)[O-]`, the inhibition was 2.8%.
As to `CC(C)OCCCNc1ncnc2c1[nH]c1ccc(F)cc12`, the inhibition is 88.4% (active).
The same measure for `O=C(Nc1ccc2c(c1)OCCO2)C1CCCC1`: -1.6%; for `CC/C(=N\NC(=S)NC(C)C)c1ccc(OC(F)F)cc1`: 1.8%.
The value for `O=C(CN(Cc1ccccc1)C(=O)c1ccc2c(c1)OCCO2)NCc1ccc2c(c1)OCO2` was -5.6%; that for `CCCCCCNCCn1cnc2c(N)ncnc21` was -0.8%.
Turning to `COc1ccccc1C(=O)NC(=S)Nc1ccccc1N1CCCCC1`, the inhibition was 1.3%.
For the molecule `COc1ccc(Br)cc1C(=O)NC(=S)Nc1cc(-c2nc3ccccc3[nH]2)ccc1C`, the inhibition was 70.7% (active).
The value for `O=c1c2ccccc2nc2n1C(CSc1ccc(Cl)cc1)CN2` (stereo not drawn) was -1.7%; that for `CC(CNc1ccc([N+](=O)[O-])cc1)NC(=O)c1ccccc1Br` (stereo not drawn) was 0%; that for `COc1ccc(S(=O)(=O)NCCCCOc2ccc(Cl)cc2)cc1` was 98.5% (active).
The value for `C/C(=N\N=C(N)N)c1ccc(Cl)cc1` was 2%.
The value for `O=C(CCN1CCc2ccccc2C(O)(c2ccccc2)C1)c1ccc2c(c1)OCCO2` (stereo not drawn) was 2.6%; that for `Fc1ccccc1CNC(=S)Nc1ccc(Cl)cc1` was 102% (active); that for `CCC/C(C)=N\Nc1nc2c(c(=O)n(C)c(=O)n2C)n1C` was 4.6%.
For the molecule `Cc1cc(NC(=O)OC(C)C)ccc1-c1ccc(NC(=O)OC(C)C)cc1C`, the inhibition was 0.8%.
The value for `O=C1CCC(C(=O)OCC(=O)Nc2ccc(OC(F)F)cc2)=NN1` was -0.6%.
Consider `Cc1nc(-c2nnc(SCC(=O)Nc3cc(C(F)(F)F)cc(C(F)(F)F)c3)n2C)cs1`, for which the inhibition is 4.6%.
The same measure for `O=C(COc1ncnc2ccccc12)NC(=O)NCc1ccccc1`: -0.1%; for `S=C(NCc1ccc(Cl)cc1)NC12CC3CC(CC(C3)C1)C2`: 96.8% (active).
On to `Cc1nnc(NC(=O)Cn2c(=O)sc3ccccc32)s1`, for which the inhibition is -2.7%.
Take `Cc1nn(Cc2ccccc2)c2c1C(c1ccccc1)C(C#N)=C(N)O2` (stereo not drawn): the inhibition was 81.3% (active).
Regarding `COc1ccc(NS(=O)(=O)c2cc(NC(=O)CC(=O)c3ccc([N+](=O)[O-])cc3)ccc2C)cc1`, the inhibition is 73% (active).
The value for `CC(C)CC(COCc1ccc(Cl)cc1)N1CCN(C(=O)c2ccc(C(F)(F)F)cc2)CCC1=O` (stereo not drawn) was -1.6%; that for `COc1ccc(S(=O)(=O)N2CCOCC2)cc1NC(=O)CSc1cc(C)ccc1C` was -0.5%; that for `COc1ccc(N2CCN(CCCNC(=O)C3CCN(S(=O)(=O)N4CCOCC4)CC3)CC2)cc1` was -2.8%.
Take `COc1ccc(OC)c(S(=O)(=O)N(C)CC(=O)N2CCN(c3ccccc3)CC2)c1`: the inhibition is -2.8%.
With `CCn1c(=O)n(CC)c2cc(N3CCCC3)c(NC(=O)c3ccccc3Br)cc21`, the inhibition was 0.5%.
The same measure for `COc1cccc(NC(=O)CN(C)C(=O)CSC(=S)N2CCCC2)c1`: -0.1%; for `Cc1ccc(-n2cc(CN(C)Cc3nccn3C)c(-c3cccc(C)c3)n2)cc1`: 0.5%.
With `CC(=O)c1c(C)oc2ccc(NS(=O)(=O)c3ccc(C(=O)O)cc3)cc12`, the inhibition was 0.1%.
The value for `CCOC(=O)c1ccc(NC(=O)Cn2cnc3cc(C)c(C)cc32)cc1` was 96.9% (active); that for `O=C1c2ccccc2S(=O)(=O)N1Cc1c(F)cccc1Cl` was -0.3%.
In the case of `Cc1ccc(C(=O)NC23CC4CC(CC(C4)C2)C3)c(Cl)c1`, the inhibition is -0.2%.
Turning to `CCc1cc(C(=O)OC)c(NC(=O)CC2Sc3ccc(C(F)(F)F)cc3NC2=O)s1` (stereo not drawn), the inhibition is 3.8%.
The value for `CC(C)(C)Nc1c(-c2cccs2)nc2ccccn12` was 0.8%; that for `Cc1nc(SCC(=O)NC2CCCCC2C)c(C#N)c(C)c1C` (stereo not drawn) was 0.8%.
The same measure for `O=C(C1CCC1)N1CCc2cc(S(=O)(=O)NCc3cccnc3)ccc21`: -1.1%.
Regarding `Cc1nc(N2CCC(C)CC2)c2c(C)c(C(=O)Nc3cc(F)ccc3C)sc2n1`, the inhibition is 13.5%.
With `O=[N+]([O-])c1cccc(S(=O)(=O)N2CCCCCC2)c1`, the inhibition was -1%.
Turning to `Cc1nn(C)cc1C(=O)NNC(=S)Nc1ccc(Cl)cc1`, the inhibition is 1.7%.
The same measure for `O=C1CCCCC1Sc1ccc(Cl)cc1[N+](=O)[O-]` (stereo not drawn): -0.4%; for `O=C(NCc1ccc2c(c1)OCO2)C12CC3CC(CC(C3)C1)C2`: 3.7%.
The value for `COc1ccc(C)cc1NC(=S)Nc1ccccc1SC` was 0.6%.
Regarding `Cc1nn(-c2ccccc2)c2sc(C(=O)N(Cc3ccco3)C(C)C(=O)NC(C)(C)C)cc12` (stereo not drawn), the inhibition is -3.6%.
The same measure for `COc1ccc(Cn2c(=O)sc3ccccc32)cc1OC`: 72.6% (active); for `O=C(NC(=S)N1CCCCC1c1cccnc1)c1ccccc1` (stereo not drawn): -1.5%; for `Cc1c(C)c(C)c(S(=O)(=O)N2CCC3(CC2)OCCO3)c(C)c1C`: -0.6%.
Take `CN(C)Cc1ccccc1C1(O)c2ccccc2CSc2ccccc21` (stereo not drawn): the inhibition is 52.8% (active).
The value for `Cc1ccc(-n2ncc3c2CC(C)(C)CC3NC(=O)CCc2cnn(C)c2)cc1` (stereo not drawn) was -0.7%.
For the molecule `CCc1cc2c(NC(Cc3ccccc3)C(=O)O)ncnc2s1` (stereo not drawn), the inhibition was 1.6%.
The value for `C/C(=N\Nc1ccc(S(N)(=O)=O)cc1[N+](=O)[O-])c1cccs1` was 2.3%.
Turning to `Cc1c(NC(=O)c2coc(=O)c(Br)c2)c(=O)n(-c2ccccc2)n1C`, the inhibition was 0.9%.
Turning to `O=C(Nc1cccc(S(=O)(=O)NC2=NCCC2)c1)c1ccc(F)cc1F`, the inhibition is -0.6%.
The same measure for `O=C(CCCOc1ccccc1)Nc1cccc(C(=O)O)c1`: 0.4%; for `O=S(=O)(NCCCc1ccccc1)c1ccc(Br)cc1`: 13.4%.
With `Fc1cc(Br)ccc1NC(=S)Nc1cccnc1`, the inhibition is 12.7%.
The value for `CCC(C)NC(=O)c1ccccc1NC(=O)c1ccccc1N(C)S(C)(=O)=O` (stereo not drawn) was 0.4%; that for `Cc1ccc(OCc2nnc(NC(=O)OCC(C)C)s2)cc1` was 0%; that for `O=C(NCc1ccccc1Cl)NC(=O)c1csc([N+](=O)[O-])c1` was 1%.
As to `FC(F)Oc1ccccc1NC(=S)Nc1cccc(Cl)c1Cl`, the inhibition is 50.2% (active).
Regarding `COc1ccccc1C1C(C#N)=C(N)Oc2c1c(-c1ccccc1)nn2-c1ccccc1` (stereo not drawn), the inhibition was 43.7%.
The same measure for `Cc1ccc(-c2nc3c(Cl)cc(C(F)(F)F)cn3c2Cc2cccc(Cl)c2)cc1`: 4.1%; for `COc1ccccc1CSc1ncc(-c2ccc([N+](=O)[O-])cc2)[nH]1`: 24.2%.
With `O=C(Nc1cccc(F)c1)c1coc(=O)c(Br)c1`, the inhibition is 92.1% (active).
Take `CCSc1nsc(NC(=O)Nc2cccc(C(C)=O)c2)n1`: the inhibition was 87.2% (active).
On to `COc1ccc(/C=C2/SC(=O)N(CCCCCC(=O)Nc3ccccc3C(=O)O)C2=S)cc1`, for which the inhibition was 60% (active).
The value for `ONC(=Nc1ccc(Cl)cc1)c1ccccc1Cl` was 1%.
As to `CCOC(=O)/C=C/c1ccc(C(F)(F)F)cc1S(=O)(=O)NC(C)(C)C`, the inhibition was 2.5%.
The same measure for `CCOC(=O)c1c(NC(=O)CNC2CCCc3ccccc32)sc(C(N)=O)c1C` (stereo not drawn): 0.8%; for `CCOc1cc2[nH]c(=O)n(CCC(=O)NCc3ccc(OC)cc3)c(=O)c2cc1OCC`: -0.2%; for `Cc1ccc(S(=O)(=O)N2CCOCC2)cc1NC(=O)COC(=O)c1cnccn1`: -1%.
For the molecule `COCCNc1nc(Nc2ccccc2Cl)c2sc(-c3ccccc3)cc2n1`, the inhibition was 2.1%.
In the case of `Cc1nn(-c2ccccc2)c(CC(C)(C)C(=O)O)c1C(=O)O`, the inhibition is -5.4%.
The value for `CCc1ccc(CN(C)C(C)C(=O)Nc2ccc(S(=O)(=O)N3CCCC3)cc2)cc1` (stereo not drawn) was 0.2%; that for `Nc1[nH]c(C(=O)c2ccccc2)c(-c2ccc(Br)cc2)c1C(=O)NC1CC1` was 0.8%.
As for `Cc1nc2ccccc2cc1OCc1ccc(F)cc1`, the inhibition was 97.1% (active).
The same measure for `Cc1c(Cl)c([N+](=O)[O-])nn1CC(=O)NCC1CCCO1` (stereo not drawn): -1.6%.
As for `CCOc1ccc(OCC(=O)Nc2c3c(nn2C(C)(C)C)CS(=O)(=O)C3)cc1`, the inhibition was 1.2%.
The same measure for `O=[N+]([O-])c1c(NCCO)cc(Sc2nc3ccccc3s2)c2nonc12`: 4.8%; for `CCc1nc2c(OCc3ccc(F)c(F)c3)cccn2c1N(C)C(=O)c1ccco1`: -2.8%; for `O=C(COc1ccc(NC(=O)c2ccccc2[N+](=O)[O-])cc1)c1ccc(F)cc1`: -1.1%.
Regarding `Cn1c(=O)c2cc(NC(=O)NCCc3cccs3)ccc2n1Cc1cccc(C(F)(F)F)c1`, the inhibition is 3.3%.
In the case of `Cc1cc(C)c2nc(NC(=O)C3CCCO3)sc2c1` (stereo not drawn), the inhibition was -9.1%.
The value for `c1ccc(-c2cn3c(n2)CCc2ccc4cccnc4c2-3)cc1` was -2%.
The value for `CCc1cc2c(NC3CCCC3)ncnc2s1` was 87.6% (active).
For `COc1ccc(NC(=O)NCCN2CCN(c3ccc(C)cc3)CC2)c(Cl)c1`, the inhibition was 0.3%.
In the case of `Fc1ccc(COc2cccc(-c3n[nH]c(=S)o3)c2)cc1`, the inhibition was 8.5%.
